# Reference: ChEMBL document CHEMBL1961873, “Compounds: GSK PKIS; Assays: Nanosyn kinase panel” (2012)
# Key:
# [1] = molecular target: Death-associated protein kinase 1 (Homo sapiens) (UniProt P53355); conditions: at 1 µM;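 note: each value is a mean inhibition figure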
# [2] = molecular target: T1, Serine/threonine-protein kinase DCLK2 (Homo sapiens) (UniProt Q8N568); conditions: at 0.1 µM
# T1 sequence (whole entry): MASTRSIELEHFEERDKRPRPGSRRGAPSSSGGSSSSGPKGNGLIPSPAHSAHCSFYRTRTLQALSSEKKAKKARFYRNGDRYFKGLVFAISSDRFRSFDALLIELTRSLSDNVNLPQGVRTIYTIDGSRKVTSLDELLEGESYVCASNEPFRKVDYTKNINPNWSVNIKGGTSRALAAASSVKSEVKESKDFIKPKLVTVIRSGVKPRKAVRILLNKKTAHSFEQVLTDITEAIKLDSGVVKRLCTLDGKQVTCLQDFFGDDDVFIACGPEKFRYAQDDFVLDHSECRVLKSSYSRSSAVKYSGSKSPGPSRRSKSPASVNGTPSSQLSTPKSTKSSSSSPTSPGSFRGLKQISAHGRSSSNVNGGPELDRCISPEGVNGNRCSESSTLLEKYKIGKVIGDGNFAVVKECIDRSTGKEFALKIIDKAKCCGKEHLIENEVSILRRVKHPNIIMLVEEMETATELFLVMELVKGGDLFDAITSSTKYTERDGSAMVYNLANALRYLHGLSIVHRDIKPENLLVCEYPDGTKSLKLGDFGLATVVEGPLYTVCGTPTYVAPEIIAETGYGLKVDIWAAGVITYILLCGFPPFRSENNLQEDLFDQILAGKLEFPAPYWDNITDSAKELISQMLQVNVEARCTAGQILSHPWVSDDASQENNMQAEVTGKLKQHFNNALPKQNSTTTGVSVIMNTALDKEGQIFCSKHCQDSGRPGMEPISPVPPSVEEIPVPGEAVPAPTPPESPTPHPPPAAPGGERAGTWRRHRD
# [3] = molecular target: T1, Serine/threonine-protein kinase DCLK2 (Homo sapiens); conditions: at 1 µM
# [4] = molecular target: MAP kinase-activated protein kinase 2 (Homo sapiens) (UniProt P49137); conditions: at 0.1 µM
# Chain of MAP kinase-activated protein kinase 2 (Homo sapiens) (P49137 whole entry, looked up): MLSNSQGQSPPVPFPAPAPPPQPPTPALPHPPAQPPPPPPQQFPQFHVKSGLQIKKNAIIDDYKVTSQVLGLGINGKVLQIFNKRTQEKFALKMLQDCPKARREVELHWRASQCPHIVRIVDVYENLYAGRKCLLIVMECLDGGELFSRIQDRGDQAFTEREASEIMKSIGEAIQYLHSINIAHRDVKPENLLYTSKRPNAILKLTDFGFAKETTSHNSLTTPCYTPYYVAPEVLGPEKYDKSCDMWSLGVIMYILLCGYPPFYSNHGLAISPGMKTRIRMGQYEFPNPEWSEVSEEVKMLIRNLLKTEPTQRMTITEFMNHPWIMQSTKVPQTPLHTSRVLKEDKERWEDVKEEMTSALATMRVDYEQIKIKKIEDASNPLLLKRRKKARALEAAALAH
# [5] = molecular target: MAP kinase-activated protein kinase 2 (Homo sapiens) (UniProt P49137); conditions: at 1 µM
# [6] = molecular target: MAP kinase-activated protein kinase 3 (Homo sapiens) (UniProt Q16644); conditions: at 0.1 µM
# Chain of MAP kinase-activated protein kinase 3 (Homo sapiens) (Q16644 whole entry, looked up): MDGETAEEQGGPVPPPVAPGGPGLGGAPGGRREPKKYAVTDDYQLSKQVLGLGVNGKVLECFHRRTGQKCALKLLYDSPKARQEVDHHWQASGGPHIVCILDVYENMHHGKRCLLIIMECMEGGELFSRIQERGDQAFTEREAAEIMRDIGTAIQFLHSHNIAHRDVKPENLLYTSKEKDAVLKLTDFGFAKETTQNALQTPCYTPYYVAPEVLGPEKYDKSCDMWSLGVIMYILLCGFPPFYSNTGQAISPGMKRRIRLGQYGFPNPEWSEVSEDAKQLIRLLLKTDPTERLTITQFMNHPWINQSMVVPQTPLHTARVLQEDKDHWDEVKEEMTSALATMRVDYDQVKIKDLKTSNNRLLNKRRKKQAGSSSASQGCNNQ
# [7] = molecular target: MAP kinase-activated protein kinase 3 (Homo sapiens) (UniProt Q16644); conditions: at 1 µM
# [8] = molecular target: Serine/threonine-protein kinase MARK1 (Homo sapiens) (UniProt Q9P0L2); conditions: at 0.1 µM
# [9] = molecular target: Serine/threonine-protein kinase MARK1 (Homo sapiens) (UniProt Q9P0L2); conditions: at 1 µM
# [10] = molecular target: MAP/microtubule affinity-regulating kinase 3 (Homo sapiens) (UniProt P27448); conditions: at 0.1 µM
# Chain of MAP/microtubule affinity-regulating kinase 3 (Homo sapiens) (P27448 whole entry, looked up): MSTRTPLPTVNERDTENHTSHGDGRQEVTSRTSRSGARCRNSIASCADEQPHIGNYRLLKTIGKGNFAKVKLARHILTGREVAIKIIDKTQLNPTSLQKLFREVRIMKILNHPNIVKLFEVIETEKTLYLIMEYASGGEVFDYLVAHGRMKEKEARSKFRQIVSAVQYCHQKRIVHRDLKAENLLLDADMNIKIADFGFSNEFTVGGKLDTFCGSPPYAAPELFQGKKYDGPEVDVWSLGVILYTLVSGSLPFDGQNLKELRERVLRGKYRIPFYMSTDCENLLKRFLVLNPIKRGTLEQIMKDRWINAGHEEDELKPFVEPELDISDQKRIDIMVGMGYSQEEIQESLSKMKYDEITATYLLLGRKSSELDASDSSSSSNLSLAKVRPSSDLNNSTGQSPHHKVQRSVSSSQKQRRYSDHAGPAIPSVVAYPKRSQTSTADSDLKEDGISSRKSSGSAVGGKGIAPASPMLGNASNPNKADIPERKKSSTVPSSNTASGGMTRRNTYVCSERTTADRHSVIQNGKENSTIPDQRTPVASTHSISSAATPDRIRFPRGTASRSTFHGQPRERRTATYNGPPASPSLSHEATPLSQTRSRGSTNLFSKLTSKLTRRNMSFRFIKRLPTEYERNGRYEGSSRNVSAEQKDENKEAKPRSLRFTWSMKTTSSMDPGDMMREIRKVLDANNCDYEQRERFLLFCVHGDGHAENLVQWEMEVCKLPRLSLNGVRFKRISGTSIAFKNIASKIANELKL
# [11] = molecular target: MAP/microtubule affinity-regulating kinase 3 (Homo sapiens) (UniProt P27448); conditions: at 1 µM
# [12] = molecular target: T2, MAP/microtubule affinity-regulating kinase 4 (Homo sapiens) (UniProt Q96L34); conditions: at 0.1 µM
# T2 sequence (whole entry): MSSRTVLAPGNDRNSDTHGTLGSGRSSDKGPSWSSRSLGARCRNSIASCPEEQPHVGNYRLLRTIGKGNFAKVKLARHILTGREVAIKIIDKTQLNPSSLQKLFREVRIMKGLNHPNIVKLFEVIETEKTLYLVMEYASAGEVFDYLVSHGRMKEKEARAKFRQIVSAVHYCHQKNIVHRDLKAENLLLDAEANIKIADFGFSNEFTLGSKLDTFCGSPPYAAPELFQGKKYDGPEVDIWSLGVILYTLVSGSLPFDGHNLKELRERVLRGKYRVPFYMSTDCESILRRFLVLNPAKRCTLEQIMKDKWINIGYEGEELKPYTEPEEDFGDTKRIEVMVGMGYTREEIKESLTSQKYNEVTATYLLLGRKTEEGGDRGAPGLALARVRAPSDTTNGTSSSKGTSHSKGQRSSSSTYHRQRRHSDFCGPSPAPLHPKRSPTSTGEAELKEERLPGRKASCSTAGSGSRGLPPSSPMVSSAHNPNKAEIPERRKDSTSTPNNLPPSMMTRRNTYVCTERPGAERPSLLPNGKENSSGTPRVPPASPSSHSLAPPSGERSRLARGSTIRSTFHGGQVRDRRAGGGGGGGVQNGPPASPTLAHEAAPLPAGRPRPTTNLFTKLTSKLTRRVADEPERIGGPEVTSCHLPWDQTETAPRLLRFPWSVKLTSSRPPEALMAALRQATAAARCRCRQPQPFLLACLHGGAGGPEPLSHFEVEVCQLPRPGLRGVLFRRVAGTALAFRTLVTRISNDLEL
# [13] = molecular target: T2, MAP/microtubule affinity-regulating kinase 4 (Homo sapiens); conditions: at 1 µM
# [14] = molecular target: Maternal embryonic leucine zipper kinase (Homo sapiens) (UniProt Q14680); conditions: at 0.1 µM
# Chain of Maternal embryonic leucine zipper kinase (Homo sapiens) (Q14680 whole entry, looked up): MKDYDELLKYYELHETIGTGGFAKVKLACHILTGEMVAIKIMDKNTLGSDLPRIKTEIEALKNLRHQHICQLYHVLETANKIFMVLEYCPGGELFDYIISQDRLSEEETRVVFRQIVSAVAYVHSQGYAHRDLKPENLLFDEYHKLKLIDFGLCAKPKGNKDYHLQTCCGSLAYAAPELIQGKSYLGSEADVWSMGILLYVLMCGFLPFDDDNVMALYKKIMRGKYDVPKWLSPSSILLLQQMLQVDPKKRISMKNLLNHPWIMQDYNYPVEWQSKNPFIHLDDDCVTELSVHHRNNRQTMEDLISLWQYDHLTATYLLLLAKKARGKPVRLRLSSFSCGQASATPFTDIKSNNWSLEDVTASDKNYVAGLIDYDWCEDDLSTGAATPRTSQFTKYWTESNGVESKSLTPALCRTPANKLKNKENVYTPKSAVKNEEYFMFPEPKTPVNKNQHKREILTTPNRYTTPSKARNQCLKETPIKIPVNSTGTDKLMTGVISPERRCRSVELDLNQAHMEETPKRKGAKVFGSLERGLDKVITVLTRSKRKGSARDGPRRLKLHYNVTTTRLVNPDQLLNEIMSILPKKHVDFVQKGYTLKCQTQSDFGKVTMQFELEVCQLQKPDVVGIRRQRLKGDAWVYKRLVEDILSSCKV
# [15] = molecular target: Maternal embryonic leucine zipper kinase (Homo sapiens) (UniProt Q14680); conditions: at 1 µM
# [16] = molecular target: MAP kinase-interacting serine/threonine-protein kinase 1 (Homo sapiens) (UniProt Q9BUB5); conditions: at 0.1 µM
# [17] = molecular target: MAP kinase-interacting serine/threonine-protein kinase 1 (Homo sapiens) (UniProt Q9BUB5); conditions: at 1 µM
# [18] = molecular target: MAP kinase-interacting serine/threonine-protein kinase 2 (Homo sapiens) (UniProt Q9HBH9); conditions: at 0.1 µM
# Chain of MAP kinase-interacting serine/threonine-protein kinase 2 (Homo sapiens) (Q9HBH9 whole entry, looked up): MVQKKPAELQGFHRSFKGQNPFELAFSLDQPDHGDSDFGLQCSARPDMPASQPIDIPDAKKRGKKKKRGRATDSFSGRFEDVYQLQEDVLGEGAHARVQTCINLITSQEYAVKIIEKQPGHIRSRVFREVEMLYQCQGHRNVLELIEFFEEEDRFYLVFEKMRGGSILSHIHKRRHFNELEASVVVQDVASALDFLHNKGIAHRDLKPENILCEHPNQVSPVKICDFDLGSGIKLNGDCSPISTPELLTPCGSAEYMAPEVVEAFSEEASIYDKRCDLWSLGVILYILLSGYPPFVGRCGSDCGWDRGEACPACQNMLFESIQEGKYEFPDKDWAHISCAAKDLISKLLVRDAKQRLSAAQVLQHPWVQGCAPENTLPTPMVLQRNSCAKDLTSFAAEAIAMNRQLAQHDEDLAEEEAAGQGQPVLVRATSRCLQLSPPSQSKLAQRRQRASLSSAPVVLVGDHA
# [19] = molecular target: MAP kinase-interacting serine/threonine-protein kinase 2 (Homo sapiens) (UniProt Q9HBH9); conditions: at 1 µM
# [20] = molecular target: Serine/threonine-protein kinase MARK2 (Homo sapiens) (UniProt Q7KZI7); conditions: at 0.1 µM;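 note: mean percent inhibition of PAR-1Balpha kinase activity, reported from the GSK PKIS screen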
# Chain of Serine/threonine-protein kinase MARK2 (Homo sapiens) (Q7KZI7 whole entry): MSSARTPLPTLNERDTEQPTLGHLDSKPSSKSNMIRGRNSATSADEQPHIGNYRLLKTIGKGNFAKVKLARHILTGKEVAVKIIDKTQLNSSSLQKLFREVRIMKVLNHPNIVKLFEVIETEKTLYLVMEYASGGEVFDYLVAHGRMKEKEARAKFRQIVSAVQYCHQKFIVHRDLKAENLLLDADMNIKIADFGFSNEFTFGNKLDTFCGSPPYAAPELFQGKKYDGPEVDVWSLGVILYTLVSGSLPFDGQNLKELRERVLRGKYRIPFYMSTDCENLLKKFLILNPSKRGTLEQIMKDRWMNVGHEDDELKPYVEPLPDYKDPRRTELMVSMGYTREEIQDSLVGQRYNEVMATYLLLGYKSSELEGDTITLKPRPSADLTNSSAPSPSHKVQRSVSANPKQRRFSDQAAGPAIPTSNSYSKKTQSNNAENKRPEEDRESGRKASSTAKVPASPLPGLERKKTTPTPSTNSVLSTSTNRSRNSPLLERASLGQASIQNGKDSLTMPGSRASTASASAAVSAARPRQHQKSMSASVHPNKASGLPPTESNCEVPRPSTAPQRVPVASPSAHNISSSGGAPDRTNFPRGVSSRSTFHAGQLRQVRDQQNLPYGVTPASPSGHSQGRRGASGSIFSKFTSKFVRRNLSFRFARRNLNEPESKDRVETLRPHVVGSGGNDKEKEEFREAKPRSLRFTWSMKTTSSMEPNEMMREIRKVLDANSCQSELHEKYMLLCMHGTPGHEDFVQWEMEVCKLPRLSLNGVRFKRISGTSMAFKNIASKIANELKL
# Chain of Death-associated protein kinase 1 (Homo sapiens) (P53355 whole entry, looked up): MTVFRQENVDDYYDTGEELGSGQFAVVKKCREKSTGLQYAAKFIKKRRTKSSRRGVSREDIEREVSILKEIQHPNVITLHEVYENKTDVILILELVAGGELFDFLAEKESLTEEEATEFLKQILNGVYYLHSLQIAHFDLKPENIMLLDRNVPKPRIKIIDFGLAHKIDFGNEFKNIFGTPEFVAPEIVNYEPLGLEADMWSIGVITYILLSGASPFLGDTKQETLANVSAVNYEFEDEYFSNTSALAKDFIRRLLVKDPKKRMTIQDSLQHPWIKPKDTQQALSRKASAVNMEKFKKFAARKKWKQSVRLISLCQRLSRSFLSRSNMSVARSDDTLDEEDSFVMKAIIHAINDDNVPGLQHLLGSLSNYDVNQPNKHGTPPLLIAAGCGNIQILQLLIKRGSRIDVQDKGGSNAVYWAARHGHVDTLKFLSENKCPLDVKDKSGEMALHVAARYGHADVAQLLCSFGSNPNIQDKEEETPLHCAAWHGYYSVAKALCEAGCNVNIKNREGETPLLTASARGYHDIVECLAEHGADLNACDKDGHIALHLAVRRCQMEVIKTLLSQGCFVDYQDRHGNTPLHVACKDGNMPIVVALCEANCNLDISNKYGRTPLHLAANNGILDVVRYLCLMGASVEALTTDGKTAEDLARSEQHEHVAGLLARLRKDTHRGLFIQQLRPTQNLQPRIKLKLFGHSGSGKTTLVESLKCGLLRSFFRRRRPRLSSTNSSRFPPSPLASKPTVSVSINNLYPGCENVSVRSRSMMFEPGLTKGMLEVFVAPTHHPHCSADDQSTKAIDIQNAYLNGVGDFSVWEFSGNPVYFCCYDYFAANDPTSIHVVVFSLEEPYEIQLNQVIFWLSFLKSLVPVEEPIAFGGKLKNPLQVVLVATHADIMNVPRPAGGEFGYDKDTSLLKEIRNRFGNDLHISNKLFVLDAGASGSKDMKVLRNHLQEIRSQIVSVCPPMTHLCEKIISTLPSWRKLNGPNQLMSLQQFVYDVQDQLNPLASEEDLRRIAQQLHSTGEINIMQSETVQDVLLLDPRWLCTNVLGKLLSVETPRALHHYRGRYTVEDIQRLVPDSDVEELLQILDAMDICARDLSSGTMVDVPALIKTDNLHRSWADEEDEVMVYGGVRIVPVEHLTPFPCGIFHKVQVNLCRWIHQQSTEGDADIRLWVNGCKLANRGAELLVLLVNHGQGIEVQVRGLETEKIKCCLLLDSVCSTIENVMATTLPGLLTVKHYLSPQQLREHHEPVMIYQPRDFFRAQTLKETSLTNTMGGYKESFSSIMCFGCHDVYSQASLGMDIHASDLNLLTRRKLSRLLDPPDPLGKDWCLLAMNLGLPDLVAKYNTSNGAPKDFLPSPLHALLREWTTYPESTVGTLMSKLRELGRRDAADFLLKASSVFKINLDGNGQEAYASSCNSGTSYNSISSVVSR
SMILES,inhibition [1] [%],inhibition [2] [%],inhibition [3] [%],inhibition [4] [%],inhibition [5] [%],inhibition [6] [%],inhibition [7] [%],inhibition [8] [%],inhibition [9] [%],inhibition [10] [%],inhibition [11] [%],inhibition [12] [%],inhibition [13] [%],inhibition [14] [%],inhibition [15] [%],inhibition [16] [%],inhibition [17] [%],inhibition [18] [%],inhibition [19] [%],inhibition [20] [%]
O=C1NC(=O)C(c2ccccc2Cl)=C1Nc1cccc(O)c1,3.55,-0.07,1.16,1.27,1.05,1.45,1.77,1.97,8.19,1.72,13.6,0.9,8.27,1.6,4.56,0.62,2.78,0.71,0.58,1.47
COC(=O)Nc1nc2cc(Oc3cccc(NC(=O)Nc4cc(C(F)(F)F)ccc4F)c3)ccc2[nH]1,-0.6,5.45,-0.15,-0.06,-0.64,0,1.82,1.21,1.49,0.8,1.94,1.07,2.15,-0.49,1.36,1.02,1.01,3.02,-0.05,0.89
CN1CCC(C(=O)Nc2n[nH]c3nnc(-c4ccccc4)cc23)CC1,-2.32,0.57,-0.83,-0.36,-0.73,-1.34,-1.95,4.01,5.96,3.75,4.62,2.21,3.02,3.21,5.92,6.32,13.6,2.9,8.1,1.18
O=C1NC(=O)C(c2cccc(Cl)c2)=C1Nc1ccc(O)c(Cl)c1,2.13,-0.44,-0.92,0.03,0.04,-0.58,1.59,2.1,15.6,5.22,18.6,2.36,17.3,0.77,6.85,0.35,7.25,0.54,1.96,0.55
O=C1NC(=O)C(c2ccc(Cl)cc2)=C1Nc1ccc(Cl)c(C(=O)O)c1,-1.43,-1.2,-0.41,-1.23,-1.83,-0.48,-1,-0.68,-0.26,-0.12,1.91,-0.05,1.71,-3.46,1.25,-0.24,-0.57,-0.57,0.11,-0.46
N#Cc1c(NC(=O)c2cccc3ccccc23)sc2c1CCCC2,9.29,0.23,0.08,4.07,3.83,8.24,8.43,3.26,3.28,2.5,0.94,2.49,1.96,4.2,7.39,1.49,4.73,1.09,1.55,0.64
[O-][S+]1CCN(Cc2ccc(-c3ccc4ncnc(Nc5ccc(OCc6ccccc6)c(F)c5)c4c3)o2)CC1,3.11,1.91,3.92,0.41,0.42,0.85,3.94,1.63,2.55,2.88,1.39,0.67,1.47,2.88,1.82,2.24,4.41,1.32,9.37,-1.34
NC(=O)c1ccc(-c2nc(-c3ccccn3)c(-c3ccc4c(c3)OCO4)[nH]2)cc1,2.62,-0.58,-8.11,1.1,0.74,3.61,5.05,1.86,3.27,2.26,11,1.03,0.93,2.76,2.1,1.26,5.1,1.27,3.13,-0.01
CCc1cccc(NC(=O)Nc2ccc(Oc3ccc4nc(NC(=O)OC)[nH]c4c3)cc2)c1,-5.23,6.75,1.42,-0.49,-1.61,-2.74,-3.85,1.69,0.31,1.5,3.47,-0.22,-1.15,-0.95,2.29,5.71,15.8,4.24,12.2,2.55
c1cnn2ncc(-c3ccnc(Nc4ccc5c(c4)OCCO5)n3)c2c1,3.76,1.81,1.89,2.05,2.24,3.74,3.81,4.18,24.3,5.06,24.8,3.11,16.4,11.6,51.6,3.95,14.5,4.36,25.9,0.05
O=C1NC(=O)C(N2CCc3ccccc32)=C1c1ccc(Cl)cc1,13.8,1.5,1.94,4.64,5.01,10.4,10.3,3.93,5.85,5.98,2.11,3.11,2.16,4.84,6.67,2.34,3.78,1,3.38,0.05
COc1ccc(-c2coc3ncnc(N)c23)cc1,12.9,0.87,-0.02,3.78,4.6,10.7,11.6,4.41,3.73,5.6,-0.28,3.62,2.28,4.21,5.33,2.45,4.3,0.67,0.83,0.91
COc1cc2ncn(-c3cc(O[C@H](C)c4ccccc4Cl)c(C(N)=O)s3)c2cc1OC,-9.77,0.64,1.35,-0.8,-0.71,-2.77,-0.41,5.95,31.9,3.47,37.2,4.58,32,4.94,23.7,3.54,11.9,3.53,11.8,2.26
